# Assay results published in PubChem BioAssay (NCATS).
# Inconclusive results are not listed. Entries that show only a call come without a potency. Active and inactive are the calls of the source. Calls follow the shape of the dose curve; as a rule, active = well fitted inhibition curve with a large enough effect; inconclusive = small, poorly fitted or top-dose-only effect; inactive = flat fitted curve, though single readings scatter.
# Legend:
# Experiment in all cases: qHTS profiling for inhibitors of Plasmodium falciparum proliferation (AID 504749); also: nearly all actives have a fitted effect of over 60% in size
# Conditions in all cases: P. falciparum in erythrocytes, SYBR Green DNA, 72 h; series mostly up to 28.7 µM
# [1] = system: CP192
# Procedure, shortened: (§1)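 Readout was DNA-dye fluorescence from lysed cultures, ex 485/em 535 nm. Parasitized red cells had grown 72 h with compound; data scaled between 0.29 uM artemisinin and DMSO wells and corrected using vehicle-only plates.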
# [2] = system: CP194
# Procedure, shortened: as §1
# [3] = system: CP201
# Procedure, shortened: as §1
# [4] = system: CP211
# Procedure, shortened: as §1
# [5] = system: CP215
# Procedure, shortened: as §1
# [6] = system: CP217
# Procedure, shortened: as §1
# [7] = system: CP237
# Procedure, shortened: as §1
# [8] = system: CP238
# Procedure, shortened: as §1
# [9] = system: CP247
# Procedure, shortened: as §1
# [10] = system: CP250
# Procedure, shortened: as §1
# [11] = system: CP252
# Procedure, shortened: as §1
# [12] = system: CP256
# Procedure, shortened: as §1
# [13] = system: CP260
# Procedure, shortened: as §1
# [14] = system: CP262
# Procedure, shortened: as §1
# [15] = system: CP265
# Procedure, shortened: as §1
# [16] = system: CP266
# Procedure, shortened: as §1
# [17] = system: CP268
# Procedure, shortened: as §1
# [18] = system: CP269
# Procedure, shortened: as §1
# [19] = system: CP286
# Procedure, shortened: as §1
# [20] = system: CP203
# Procedure, shortened: as §1
# Potency is read from the fitted curve at half-maximal effect.
Structure (SMILES),Potency [1],Potency [2],Potency [3],Potency [4],Potency [5],Potency [6],Potency [7],Potency [8],Potency [9],Potency [10],Potency [11],Potency [12],Potency [13],Potency [14],Potency [15],Potency [16],Potency [17],Potency [18],Potency [19],Potency [20]
O=P(O)(O)C(O)(Cc1cccnc1)P(=O)(O)O,inactive,inactive,inactive,inactive,inactive,inactive,inactive,inactive,inactive,inactive,inactive,inactive,inactive,inactive,inactive,inactive,inactive,inactive,inactive,
O=C(O)c1cn(C2CC2)c2cc(N3CCNCC3)c(F)cc2c1=O,,,,,,inactive,,,inactive,,,,,,,,,,,
C1CCC(C(CC2CCCCN2)C2CCCCC2)CC1 (stereo not drawn),,15.1 µM (active),,,,10 µM (active),7.94 µM (active),,11.2 µM (active),12.6 µM (active),11.2 µM (active),10 µM (active),8.91 µM (active),inactive,,15.1 µM (active),12 µM (active),13.5 µM (active),3.98 µM (active),
CC(N)C12CC3CC(CC(C3)C1)C2 (stereo not drawn),,,inactive,,,inactive,5.62 µM (active),,,inactive,inactive,inactive,,inactive,,inactive,,inactive,,
COC(=O)Nc1nc2ccc(C(=O)c3ccccc3)cc2[nH]1,inactive,inactive,inactive,inactive,,inactive,inactive,inactive,inactive,inactive,inactive,inactive,inactive,inactive,inactive,,inactive,,inactive,
CCCCCCNC(=O)n1cc(F)c(=O)[nH]c1=O,,,,16.9 µM (active),,,,,,,,,,,,,,,7.08 µM (active),
COc1cc2c(Nc3ccc(Br)cc3F)ncnc2cc1OCC1CCN(C)CC1,,,,inactive,,0.447 µM (active),3.98 µM (active),6.31 µM (active),1 µM (active),1.41 µM (active),1.12 µM (active),3.16 µM (active),3.55 µM (active),,3.98 µM (active),inactive,2.13 µM (active),5.36 µM (active),3.98 µM (active),
CCc1cc(C(N)=S)ccn1,inactive,inactive,,inactive,inactive,inactive,inactive,inactive,inactive,inactive,inactive,inactive,inactive,inactive,inactive,inactive,inactive,inactive,inactive,
CCn1cc(C(=O)O)c(=O)c2cc(F)c(N3CCNCC3)cc21,inactive,,inactive,,inactive,inactive,,inactive,inactive,inactive,,,,inactive,inactive,,,,,
COc1cc([C@@H]2c3cc4c(cc3[C@H](O)[C@H]3COC(=O)[C@H]23)OCO4)cc(OC)c1OC,,,,,13.5 µM (active),,3.16 µM (active),,10 µM (active),8.91 µM (active),,8.91 µM (active),2.82 µM (active),inactive,2.51 µM (active),,9.53 µM (active),4.26 µM (active),4.47 µM (active),12 µM (active)
Oc1c(Cl)cc(Cl)c2cccnc12,inactive,,inactive,,,8.91 µM (active),10 µM (active),,8.91 µM (active),12.6 µM (active),,,,,,inactive,,,,
COc1cccc(N(C)C(=S)Oc2ccc3c(c2)CCCC3)n1,inactive,,,inactive,,inactive,inactive,inactive,inactive,inactive,inactive,inactive,,inactive,inactive,inactive,,inactive,,
Cn1nnc2c(C(N)=O)ncn2c1=O,inactive,inactive,inactive,inactive,,inactive,inactive,inactive,inactive,inactive,inactive,inactive,inactive,inactive,inactive,inactive,inactive,inactive,inactive,
CCCCOc1ccc(CC(=O)NO)cc1,4.05 µM (active),,,2.56 µM (active),,,4.47 µM (active),,4.47 µM (active),2.24 µM (active),3.98 µM (active),1.41 µM (active),2.82 µM (active),2.56 µM (active),,,,,3.98 µM (active),
CCn1cc(C(=O)O)c(=O)c2cc(F)c(N3CCN(C)CC3)cc21,inactive,inactive,inactive,,,,,inactive,,,,,,inactive,,inactive,inactive,inactive,7.08 µM (active),
COc1c(N2CCNC(C)C2)c(F)cc2c(=O)c(C(=O)O)cn(C3CC3)c12 (stereo not drawn),inactive,,inactive,inactive,inactive,inactive,inactive,inactive,inactive,,inactive,,inactive,,inactive,inactive,inactive,,,inactive

Structure (SMILES),Potency [1],Potency [2],Potency [3],Potency [4],Potency [5],Potency [6],Potency [7],Potency [8],Potency [9],Potency [10],Potency [11],Potency [12],Potency [13],Potency [14],Potency [15],Potency [16],Potency [17],Potency [18],Potency [19],Potency [20]
CC(C)(C)C(=O)OCOP(=O)(COCCn1cnc2c(N)ncnc21)OCOC(=O)C(C)(C)C,,inactive,inactive,inactive,,,,,inactive,,,,,inactive,,inactive,inactive,,,
Cc1oc(=O)oc1CN1CCN(c2cc3c(cc2F)c(=O)c(C(=O)O)c2n3C(C)S2)CC1 (stereo not drawn),,,,,,11.2 µM (active),10 µM (active),6.31 µM (active),8.91 µM (active),8.91 µM (active),7.94 µM (active),8.91 µM (active),6.31 µM (active),,11.2 µM (active),inactive,,,7.94 µM (active),
N[C@@H](Cc1ccc(O)c(O)c1)C(=O)O,inactive,inactive,inactive,inactive,inactive,,,,,,,,,inactive,,inactive,inactive,inactive,,
CNC(=O)c1cc(Oc2ccc(NC(=O)Nc3ccc(Cl)c(C(F)(F)F)c3)cc2)ccn1,10.7 µM (active),10.7 µM (active),,12 µM (active),15.1 µM (active),,11.2 µM (active),10 µM (active),10 µM (active),10 µM (active),,,,,,,,,,
CCOC(=O)c1ccc(C#Cc2ccc3c(c2)C(C)(C)CCS3)nc1,inactive,inactive,inactive,,inactive,inactive,inactive,inactive,,,inactive,,,inactive,,inactive,,inactive,,
C[C@@H](NCCCc1cccc(C(F)(F)F)c1)c1cccc2ccccc12,,13.5 µM (active),15.1 µM (active),13.5 µM (active),10.7 µM (active),7.94 µM (active),3.55 µM (active),11.2 µM (active),10 µM (active),,8.91 µM (active),,4.47 µM (active),inactive,11.2 µM (active),,,10.7 µM (active),11.2 µM (active),10.7 µM (active)
COC(=O)Nc1nc2ccc(Sc3ccccc3)cc2[nH]1,,inactive,inactive,inactive,inactive,inactive,inactive,inactive,inactive,inactive,inactive,inactive,inactive,inactive,inactive,,inactive,inactive,inactive,
Cc1ncc([N+](=O)[O-])n1CCO,inactive,inactive,inactive,inactive,,inactive,inactive,inactive,inactive,inactive,inactive,inactive,inactive,inactive,inactive,,inactive,inactive,inactive,
CN1CCCC(n2nc(Cc3ccc(Cl)cc3)c3ccccc3c2=O)CC1 (stereo not drawn),inactive,inactive,,inactive,,,,inactive,,inactive,inactive,inactive,,inactive,,inactive,inactive,inactive,,
O=C(O)c1cc(=O)[nH]c(=O)[nH]1,,inactive,inactive,inactive,inactive,inactive,inactive,inactive,inactive,inactive,inactive,inactive,inactive,inactive,inactive,inactive,inactive,inactive,inactive,
O=c1oc2c(O)c(O)cc3c(=O)oc4c(O)c(O)cc1c4c23,,,,,,,2 µM (active),,,,,,1.41 µM (active),,inactive,,,0.757 µM (active),1 µM (active),inactive
CNNCc1ccc(C(=O)NC(C)C)cc1,inactive,inactive,,inactive,inactive,inactive,inactive,inactive,inactive,inactive,inactive,inactive,inactive,inactive,inactive,inactive,inactive,inactive,inactive,inactive
COc1cc(NCc2ccc3nc(N)nc(N)c3c2C)cc(OC)c1OC,3.01 µM (active),2.69 µM (active),4.78 µM (active),,0.675 µM (active),0.282 µM (active),0.141 µM (active),0.631 µM (active),0.447 µM (active),0.794 µM (active),0.251 µM (active),0.316 µM (active),0.158 µM (active),0.169 µM (active),3.16 µM (active),4.26 µM (active),0.953 µM (active),3.38 µM (active),0.178 µM (active),
CNCC[C@H](Oc1cccc2ccccc12)c1cccs1,,,inactive,inactive,,,10 µM (active),,,,,,8.91 µM (active),,,inactive,,,12.6 µM (active),
CCOc1cc(N)c(Cl)cc1C(=O)NCC1CN(Cc2ccc(F)cc2)CCO1 (stereo not drawn),,12 µM (active),,12 µM (active),10.7 µM (active),4.47 µM (active),11.2 µM (active),11.2 µM (active),7.08 µM (active),5.62 µM (active),10 µM (active),2.82 µM (active),11.2 µM (active),6.01 µM (active),3.16 µM (active),,,13.5 µM (active),3.98 µM (active),
